Screening data (PubChem)
Shiga inhibitor: A qHTS for Small Molecule Inhibitors of Shiga Toxin | Vero cells, Shiga toxin protein synthesis inhibition reporter | inhibition, % at 38.7 µM | 290,000 compounds, 9.2% hits | AID 2315, 2010; in the data active means inhibition mostly above about 28%, no sharp cut-off; inactive means mostly below about 43%; further: 0% is about no effect
TbPYK inhibitor: qHTS of Trypanosoma Brucei Inhibitors; TbPYK enzyme, Kinase-Glo Plus ATP luminescence, 45 min; Potency, µM (series often up to 76.8 µM), for the others: at the top dose activity, negative = inhibition, hits mostly inhibitors; 410,000 compounds, 0.12% hits; further: potency means the concentration at half of the fitted maximal effect; on the % scale 0 is the no-effect control and ±100 the full control effect; nearly all actives have a fitted effect of over 50% in size
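Luminescent Kinase-Glo Plus end-point after 45 min room-temperature reaction of T. brucei pyruvate kinase started with 130 uM ADP (final). Buffer TEA 50 mM pH 7.2 with KCl, MgCl2, BSA, Tween-20; titration-based qHTS with fitted concentration-effect curves.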
LmPK inhibitor: qHTS Assay for Inhibitors of Leishmania Mexicana Pyruvate Kinase (LmPK) | Q27686 | purified LmPK, Kinase-Glo ATP luminescence, 1 h | Potency, µM (titrated, usually from 57.5 µM), without a hit: top-dose activity change, negative = inhibition, actives largely listed as inhibitors | 290,000 compounds, 0.37% hits; further: potency means the concentration at half of the fitted maximal effect; on the % scale 0 is the no-effect control and ±100 the full control effect
Target sequence (Q27686 whole entry, looked up): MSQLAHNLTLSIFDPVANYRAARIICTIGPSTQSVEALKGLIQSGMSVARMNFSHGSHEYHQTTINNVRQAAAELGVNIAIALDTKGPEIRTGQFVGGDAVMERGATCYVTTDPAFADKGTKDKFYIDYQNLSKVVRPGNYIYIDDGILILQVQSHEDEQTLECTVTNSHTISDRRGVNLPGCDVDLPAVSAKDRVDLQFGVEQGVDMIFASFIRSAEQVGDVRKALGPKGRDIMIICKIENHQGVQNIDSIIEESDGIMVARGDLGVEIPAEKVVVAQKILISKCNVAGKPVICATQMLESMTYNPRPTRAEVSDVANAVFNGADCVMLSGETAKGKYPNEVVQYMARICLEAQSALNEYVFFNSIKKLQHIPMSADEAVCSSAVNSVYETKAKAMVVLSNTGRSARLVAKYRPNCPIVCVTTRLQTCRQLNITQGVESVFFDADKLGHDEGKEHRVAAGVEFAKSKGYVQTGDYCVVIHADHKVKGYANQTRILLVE
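In 50 mM imidazole pH 7.2 with 7 mM MgCl2, LmPK (0.1 nM) turned over PEP (0.5 mM) and ADP (0.1 mM) for 1 h at room temperature. Luciferase read-out of ATP.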
Giardia FBPA inh: qHTS Assay for Inhibitors of Fructose-1,6-bisphosphate Aldolase from Giardia Lamblia; 290,000 compounds, 0.71% hits; purified Giardia FBPA; A8B2U2; AID 2451, 2010; Potency, µM (top dose mostly 59.6 µM), inactives show top-dose activity, negative = inhibition, actives largely listed as inhibitors; further: potency means the concentration at half of the fitted maximal effect; on the % scale 0 is the no-effect control and ±100 the full control effect; nearly all actives have a fitted effect of over 55% in size
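40 nM FBPA preincubated 10 min at RT with compound (up to 57.5 uM final), then substrate plus GAPDH/TPI/NAD/arsenate coupling and diaphorase/resazurin added. Fluorescence read after 20 min at RT, 525/598 nm.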
Cycloheximide cs: Cycloheximide Counterscreen for Small Molecule Inhibitors of Shiga Toxin. max response, %. 300,000 compounds, 12% hits. cell reporter, cycloheximide protein synthesis inhibition counterscreen; in the data active means max response mostly above about 13%, no sharp cut-off; inactive means mostly below about 14%; further: read at 38.3 µM for the half of the compounds with a filed dose; 0% is about no effect
Sm TGR inh: qHTS Assay for the Inhibitors of Schistosoma Mansoni Peroxiredoxins; purified TGR, DTNB reduction, TNB absorbance 405 nm; Potency, µM (top dose mostly 114 µM), without a hit: at the highest dose activity change, negative = inhibition, actives largely listed as inhibitors; 360,000 compounds, 3% hits; further: potency means the concentration at half of the fitted maximal effect; on the % scale 0 is the no-effect control and ±100 the full control effect; nearly all actives have a fitted effect of over 60% in size
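Kinetic colorimetric format: TGR-catalysed, NADPH-driven DTNB reduction monitored via TNB absorbance. Enzyme dispensed at 20 nM; compound exposure 15 min at room temperature before reaction start.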
Active calls of the source: *; i = inactive; ? = inconclusive; . = no result given; [ ] = dose if it differs, or a comment. Shown is part of a subset that was picked to be rich in hits. Unless noted, the call rests on the fitted dose curve; in most records, active means well fitted curve in the direction sought with a large enough effect; inconclusive means small, poorly fitted or top-dose-only effect, or another doubt; inactive means no such curve, though single readings can be large; an effect the other way counts as inactive or inconclusive.

SMILES | Shiga inhibitor | TbPYK inhibitor | LmPK inhibitor | Giardia FBPA inh | Cycloheximide cs | Sm TGR inh
Cc1sc2nc(CN3CCOCC3)nc(Oc3ccc(NC(=O)c4ccco4)cc3)c2c1C | -23 | 3% | -2% | 6% | -7 | 28µM*
COc1cccc(C(=O)Nc2ccc(-c3cn4cccnc4n3)cc2)c1OC | . | -1% | . | . | . | 1%
CCCC1NC(=O)c2cccnc2-n2c1nc1ccc(C)cc1c2=O (stereo not drawn) | . | -7% | . | . | . | .
CC(c1ccccc1)n1c(-c2ccc(C(C)(C)C)cc2)n[nH]c1=S (stereo not drawn) | 20 | -19% | -18% | 12% | 2 | -3%
COc1ccc(-c2cc(=O)c3c(OC)c(OC)c(OC)cc3o2)cc1OC | -3 | . | . | -6% | 7 | .
CCN(CC)c1nc(SCCOC(=O)Nc2ccccc2)nc(N(CC)CC)n1 | 29 | 3% | -7% | -3% | 16* | -15%
COc1ccc(NC(=S)Nc2cccc(Cl)c2Cl)cc1OC | 2 | -3% | -1% | -21% | -2 | 28µM*
CCOc1ccc(NC(=O)CN2C(=O)C(C)SC(C)C2=O)cc1 (stereo not drawn) | 54 | 2% | 7%[11.5 µM] | -1% | 25* | 1%
COc1cc2c(cc1OC)CN(c1ncccc1[N+](=O)[O-])CC2 | 55* | -6% | 1% | -10% | 25* | -10%
CC(C)(C)OC(=O)c1c(N)n(Cc2ccco2)c2nc3ccccc3nc12 | -8 | -7% | 7% | -1% | -2 | 28µM*
Cc1cccnc1NC(=S)NCCc1ccccc1 | 70* | -27% | -5% | -1% | 37* | ?
Cc1ccc(S(=O)(=O)NCCc2nnc3ccc(SCc4ccc(F)cc4)nn23)cc1 | . | 0% | . | . | . | -5%
Nc1nnc(CC(=O)N/N=C/c2cccc(OCCOc3ccccc3)c2)s1 | 69* | -9% | 1% | 1% | 41* | 0%
[N-]=[N+]=NC(c1ccccc1)c1nc2ccccc2[nH]c1=O (stereo not drawn) | 28 | -8% | -4% | -7% | 27* | -12%
Cc1ccc(NC(=O)C(C)Sc2nc3c(c(=O)[nH]2)CCCC3)cc1Cl (stereo not drawn) | . | -4% | . | . | . | -5%
CC(C)CC(=O)Nc1ccc(C(=O)CN2CCC(C)CC2)cc1 | -2 | 1% | 0% | -18% | 9 | 20µM*
O=C(NC1CCCC1)c1cccnc1N1CCCCCC1 | 14 | 0% | -1% | 3% | -2 | 1%
Cc1cc(C)nc(SCC(=O)c2ccc3c(c2)OCCO3)n1 | -1 | 7% | 6% | 8% | 26* | 4%
[O-][n+]1cccc2c(Br)cc(Br)c(O)c21 | -16 | -11% | -1%[11.5 µM] | ? | -2 | 7.9µM*
O=C(CSc1ccc(-c2ccccc2)nn1)N1CCCCC1 | 72* | ? | -2%[11.5 µM] | -3% | 31* | 16%
O=S(=O)(Nc1cccnc1)c1cccc2ccccc12 | -8 | . | . | . | 5 | .
CCc1cc(/C(Cc2ccc3ccccc3n2)=N\O)c(O)cc1O | 37 | -12% | 5% | 0% | -2 | 0%
O=[N+]([O-])c1cccnc1Sc1n[nH]c(-c2ccc(Cl)cc2)n1 | 55* | 5% | 10% | 0% | 37* | 5%
COc1ccc(S(=O)(=O)N2CN3CCN(C3)C2)cc1 | -5 | -5% | -1% | 8% | -1 | 0%
CCOC(=O)c1c(C)[nH]c(C(=O)OC)c1CCC(=O)OC | 5 | -2% | 6% | 9% | 6 | -5%
SMILES | Shiga inhibitor | TbPYK inhibitor | LmPK inhibitor | Giardia FBPA inh | Cycloheximide cs | Sm TGR inh
CC(Cc1ccco1)NC(=O)c1cccc(S(=O)(=O)N(C)C)c1 (stereo not drawn) | 67* | 0% | -5% | 8% | 30* | ?
COc1cc(NC(=O)C2(C)CCCN2C(=O)C(C)C)cc(OC)c1OC (stereo not drawn) | . | -9% | . | . | . | .
COC(=O)c1ccc(C2C(C(=O)c3cc4ccccc4o3)=C(O)C(=O)N2CCN2CCOCC2)cc1 (stereo not drawn) | 1 | -9% | 13% | . | -2 | ?
CCOc1ccc(CNC(=O)c2ccccc2NC(=O)c2nsc3ccccc23)cc1 | . | 4% | . | . | . | 1%
COc1ccc(NC(=O)c2c(-c3ccccc3)c(-c3ccccc3)nn(C)c2=O)c(OC)c1 | . | 1% | . | . | . | -3%
COCCNC(=O)c1c(N)n(Cc2ccco2)c2nc3ccccc3nc12 | -7 | -14% | 2% | 1% | -4 | 40µM*
Cc1cc2c(c(=O)n1Cc1ccccc1)C1O[C@](CCCCN3C(=O)c4ccccc4C3=O)(Cc3cc(C#N)ccc31)O2 | i | . | -10%[11.5 µM] | 6%[12.9 µM] | -2 | ?
CCCCn1c(N)c(N(CCOC)C(=O)c2c(-c3ccccc3)noc2C)c(=O)[nH]c1=O | . | -2% | . | . | . | 2%
Cc1ccc(N(CC2CO2)S(=O)(=O)c2ccc([N+](=O)[O-])cc2)cc1 (stereo not drawn) | 2 | -7% | 0% | 8% | -5 | 32µM*
O=c1cnc2cnc(N3CCNCC3)nc2n1Cc1ccc(F)cc1 | . | . | . | 6% | . | .
Cc1oc(-c2cccc(Br)c2)nc1CSc1nc2ncccc2[nH]1 | . | -1% | . | . | . | -5%
CN(CCCCN1CCOCC1)Cc1nc(-c2ccc3c(c2)OCO3)no1 | 20 | -2% | 2% | 4% | 9.5* | -13%
Cc1c(C)c2ccc(OCC(=O)N3CCOCC3)c(C)c2oc1=O | 25 | -10% | 1% | 1% | 20* | 4%
COc1ccc(Nc2nc3cc(-c4ccccc4C)sc3c(=O)n2C)cc1OC | . | 3% | . | . | . | .
Cc1ccc(NC(=O)C(C)N2C(=O)c3ccccc3S2(=O)=O)cc1Cl (stereo not drawn) | . | 7% | . | . | . | 1%
CCOC(=O)CNC(=O)c1ccc(SCC)cc1 | 83* | -18% | -29% | 3% | 37* | 0%
C#CCN(CC=C)C(=O)CCc1nnc(COc2ccccc2)o1 | 59* | 4% | -3% | 5% | 42* | 0%[57.1 µM]
COc1cccc(-c2nc3c(c(SCc4ccccc4)n2)Cc2c(CO)cnc(C)c2O3)c1 | . | -3% | . | . | . | -19%
COc1cc(Cl)ccc1OCc1cc(C(=O)N[C@H]2CCCCNC2=O)no1 | 62* | -3% | -8% | . | 36* | ?
Cc1nnc(SCc2ccc3c(c2)OCO3)s1 | 142* | 6% | 1% | -3% | 81* | 63%
C=CCc1ccc(OCc2ccc(C(=O)O)o2)c(OC)c1 | 87* | -3% | 2% | 11% | 56* | ?
CN(Cc1ccc(Cl)cc1)C(=O)c1ccc(S(=O)(=O)NCc2ccco2)cc1 | . | 4% | . | . | . | -24%
